Source: PubChem BioAssay AID1850 (Southern Research Specialized Biocontainment Screening …, 2009)
Out of some 310,000 compounds screened, about 1,000 (0.32%) were called active. These entries were drawn from the full list. Entries with a potency or affinity are not part of this list. A number with no mark means an inactive call. The rule behind the calls is not given here.

Test: Inhibition of PhoP regulon, Salmonella typhi GFP reporter cells, confirmation, 4 h (AID 1850);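 note: 0% = induced wells with vehicle and 100% = uninduced wells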
Settings: Salmonella Typhi PhoP-promoter GFP reporter, fluorescence, at 50 µM, hits give high values

| Compound | inhibition [%] |
| --- | --- |
| Cc1ccsc1/C=C(\C#N)C(=O)NCc1cccnc1 | -18.9 |
| CCOc1ccccc1NC(=O)c1oc2ccccc2c1NC(=O)C1CCCO1 (stereo not drawn) | 0.28 |
| CCOC(=O)C1(Cc2cccc(F)c2)CCN(CC(O)CO)CC1 (stereo not drawn) | 1.5 |
| CCOC(=O)C1CCN(Cc2cc(C(C)(C)C)c(O)c(C(C)(C)C)c2)CC1 | -7.6 |
| COc1ccc(OC)c(/C=N/NC(=O)c2[nH]ncc2Br)c1 | -1.03 |
| COc1ccc(/C=N/NC(=O)c2[nH]ncc2Br)c(OC)c1 | 4.69 |
| CC(=O)c1ccc(NC(=S)NCc2ccc(Cl)cc2Cl)cc1 | -6.96 |
| CCn1c(=S)sc2c(=O)n(CC(=O)Nc3ccc(Cl)cc3)c(C)nc21 | 1.24 |
| O=C(CN1CC[n+]2c(-c3ccccc3)csc21)c1ccc(Br)cc1 | 7.36 |
| O=C(CN1CC[n+]2c(-c3cccs3)csc21)c1ccc(Br)cc1 | -5.14 |
| C/C(=N/Oc1nc(C)cc(C)n1)c1ccccc1 | -15.4 |
| Cc1c(C)[n+](=O)c(-c2ccc(Br)cc2)c(C)n1[O-] | 4.2 |
| CC[n+]1c(/C=C/c2ccc(N(C)C)cc2)ccc2ccccc21 | 1.34 |
| Cc1cc(/C=N/O)c(C)n1-c1ccccc1 | -9.52 |
| C[n+]1c(/C=C/c2ccc(O)cc2)ccc2ccccc21 | 10.8 |
| Cc1cc(/C=C2\SC(=O)NC2=O)c(C)n1-c1ccc(N(C)C)cc1 | -4.88 |
| CC1(C)CC(=O)C(C(=O)Cc2ccccc2[N+](=O)[O-])C(=O)C1 | 2.13 |
| COc1ccc(Cl)cc1Nc1nc(N)c2ccccc2n1 | 2.43 |
| COc1cc2nc(Nc3ccc(C)c(C)c3)nc(N)c2cc1OC | -4.96 |
| COc1ccc(Nc2nc(C)c3ccccc3n2)cc1 | 1.01 |
| COc1ccc(Nc2nc(N)c3ccccc3n2)c(OC)c1 | 4.67 |
| Nc1nc(Nc2ccc(Cl)cc2)n[nH]1 | 1.12 |
| COc1cc2nc(Nc3ccc(C)c(Cl)c3)nc(N)c2cc1OC | 5.86 |
| CCOc1ccc(Nc2ncnc(N)n2)cc1 | 20.7 |
| CCOc1ccc(Nc2nc(N)c([N+](=O)[O-])c(NCc3ccccc3)n2)cc1 | -9.51 |
| CCOC(=O)CSc1nnc2n1C(C)(C)Cc1ccccc1-2 | 11.2 |
| Cc1cc2n(n1)C(c1ccco1)Nc1ccccc1-2 (stereo not drawn) | -1.68 |
| COc1cc2ncnc(NCc3ccc(C)o3)c2cc1OC | 1.27 |
